Reference: PubChem BioAssay AID720650 (Broad Institute, 2013)
Unmarked numbers belong to inactive results. Active and inactive are the calls of the source. The rule behind the calls is not given here.

Assay: C difficile toxins, biochemical counterscreen, UDPG substrate absence, confirmatory dose response (AID 720650)
Conditions: series mostly up to 19.5 µM; activity change, negative = inhibition: at the top concentration

| Compound | activity change, negative = inhibition | AC50 |
| --- | --- | --- |
| CC(=O)N(c1ccccc1C)S(=O)(=O)c1ccc(Cl)cc1 | -13.3% |  |
| COc1ccc(CNC(=O)c2cc3c(s2)CN(Cc2ccccc2)C3)cc1 | -2.76% |  |
| COc1ccc2cc3c(nc2c1)OCC3 | -17.2% |  |
| COc1cc2ccccc2cc1C(=O)N/N=C/c1cccs1 | -4.51% |  |
| CC(Sc1nc(N)cc(=O)[nH]1)C(=O)NCC(=O)Nc1ccc(F)c(F)c1F (centres undefined) | -6.94% |  |
| CC(=O)N/C(=C\c1ccccc1)C(=O)Nc1ccc(O)cc1 |  | 17 µM (active) |
| CCCNC(=O)C[C@H]1CC[C@@H]2[C@@H](COc3ccc(NC(=O)c4ccc(Cl)cc4)cc3C(=O)N2C)O1 |  | > 39 µM |
| Cc1ccn2c(Cc3ccccc3)c(-c3ccc(F)cc3)nc2c1 | -13.8% |  |
| O=C(COc1ncnc2ccccc12)NCCc1ccc(F)cc1 | 1.52% |  |
| Cc1ccc(C(=O)NC(=O)OCCn2c(C)cnc2[N+](=O)[O-])cc1 | 0.194% |  |
| Cc1ccccc1NS(=O)(=O)c1ccc(OCC(=O)N2CCCCC2)cc1 | 7.54% |  |
| Cc1ccc(Cc2c(-c3ccc(C)cc3)nc3ccc(Cl)cn23)cc1 | 9.5% |  |
| CNC(=O)C[C@@H]1CC[C@@H]2[C@H](COc3ccc(NS(=O)(=O)c4ccccc4C)cc3C(=O)N2C)O1 | 11.4% |  |
| O=C(COc1ccc2ccc(=O)oc2c1)NCCN1CCOCC1 | -11.5% |  |
| CN(C)c1ccc(C(=S)N2CCN(C(=S)Nc3ccc(Cl)cc3)CC2)cc1 | -4.34% |  |
| CNC(=O)C1CCN(S(=O)(=O)c2c(C)noc2/C=C/c2ccc(C)cc2)CC1 | -2.85% |  |
| Cn1c(=O)[nH]c(=O)c2c1[nH]c(=S)n2Cc1ccc(Cl)cc1 |  | > 39 µM |
| COc1cc(/C=C(/NC(=O)c2ccccc2)C(=O)Nc2ccc(O)cc2)c([N+](=O)[O-])cc1OC |  | 13.9 µM (active) |
| CCCCn1c(=S)[nH]c2c(=O)n(C)c(=O)n(C)c21 |  | 14.9 µM (active) |
| Cc1ccc2c(c1)-c1c(cnn1CC(=O)NC(C)CCc1ccco1)CO2 (centres undefined) | -12.6% |  |

| Compound | activity change, negative = inhibition | AC50 |
| --- | --- | --- |
| NC(=O)c1ccc2c(=O)c(O)c(-c3cc(Cl)c(N)c(Cl)c3)[nH]c2c1 | -2.89% |  |
| CC1C(c2ccc3c(c2)OCO3)c2cc3c(cc2OC1N1CCOCC1)OCO3 (centres undefined) | -9.1% |  |
| CCNC(=O)C[C@@H]1CC[C@H]2[C@H](COc3ccc(NC(C)=O)cc3C(=O)N2C)O1 | 6.46% |  |
| COc1ccccc1/C=N/NC(=O)CC(=O)NCc1ccccc1 |  | > 39 µM |
| O=C(NCc1cc(C(F)(F)F)cc(C(F)(F)F)c1)C1CC(c2c(Cl)cccc2Cl)=NO1 (centres undefined) | 0.624% |  |
| CNC(=O)C1CCN(S(=O)(=O)c2c(C)noc2/C=C/c2cccc(OC)c2)CC1 | -5.22% |  |
| Cn1c(=O)c2c([nH]c(=S)n2Cc2ccc(Cl)cc2)n(C)c1=O | -22.4% |  |
| CC(=O)Nc1ccc(NC(=O)CN2CCN(c3ccccn3)CC2)cc1 | -8.5% |  |
| O=C(CSc1nc2ccccc2[nH]1)NC1CCCc2ccccc21 (centres undefined) |  | > 39 µM |
| Oc1ccc(-c2nccs2)cc1 |  | 10.2 µM (active) |
| CC(=O)C[C@H]1c2ccccc2S(=O)(=O)N1C1CCCCC1 | 2.33% |  |
| C[C@@H]1CN([C@@H](C)CO)S(=O)(=O)c2ccc(-c3ccncc3)cc2O[C@@H]1CN(C)Cc1ccc(Oc2ccccc2)cc1 | -13.4% |  |
| Cn1c(-c2ccc(F)c(F)c2)cc2onc(-c3ccccc3)c2c1=O | -4.71% |  |
| Cc1cnc(C(=O)OCC(=O)Nc2ccc(OCc3ccccc3)cc2)cn1 | 11.9% |  |
| O=C(CSc1cccc2cccnc12)N/N=C/c1ccc(O)cc1 |  | 11.1 µM (active) |
| O=C(Nc1cc(S(=O)(=O)N2CCOCC2)ccc1N1CCOCC1)c1ccccc1Cl |  | > 39 µM |
| CCOc1ccccc1-n1c(C)nc2cc(C(=O)O)ccc21 | 7.93% |  |
| O=C(C[C@@H]1CC[C@@H]2[C@H](COC[C@@H](O)CN2C(=O)c2ccccn2)O1)NC1CCC1 | -2.66% |  |
| O=C(C[n+]1ccccc1)N/N=C/c1ccc(O)cc1 |  | 20.2 µM (active) |
